Results: PubChem BioAssay AID1159580 (chemical genetic matrix, 2015)
In all, about 5,500 compounds went through this assay and about 2,000 (36%) were called active. Another 18% or so got no clear call; they are omitted. No stated cut-off is given here; in the data, active means normalized growth mostly below about 0.91 (no sharp cut-off); inconclusive means no clear call, values can overlap the other calls; inactive means mostly above about 0.92. Some of the results follow.

Assay: chemical genetic growth profiling, strain panel (AID 1159580);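 further: tested at 20 µM; growth read once vehicle control cultures reached saturation at 30 °C; 1 = growth at the plate median or of vehicle wells; lower values mean less growth of the strain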
Conditions: S. cerevisiae deletion strains, growth OD

Measured: normalized growth

CC(=O)O[C@@H]1CC[C@]2(C)C3CC[C@]4(C)C(=O)CCC4C3CC[C@H]2C1 (stereo partly specified)
active: locus YBR009C, strain hhf1, hits give low values 0.866 | locus YDL035C, strain GPR1, hits give low values 0.85 | locus YDR162C, strain NBP2, hits give low values 0.661 | locus YDR502C, strain sam2, hits give low values 0.883 | locus YGR135W, strain pre9, hits give low values 0.876 | locus YIL066C, strain RNR3, hits give low values 0.852 | locus YLR262C, strain YPT6 (second series), hits give low values 0.725 | locus YLR320W, strain mms22, hits give low values 0.868 | locus YML032C, strain rad52, hits give low values 0.885 | locus YMR205C, strain PFK2, hits give low values 0.867 | locus YNL307C, strain MCK1, hits give low values 0.848 | locus YNR052C, strain pop2, hits give low values 0.877 | locus YOL147C, strain pex11, hits give low values 0.865 | locus YOR001W, strain rrp6, hits give low values 0.891 | locus YOR184W, strain ser1, hits give low values 0.713 | locus YOR270C, strain vph1, hits give low values 0.72
inactive: locus YAL021C, strain ccr4, hits give low values 0.944 | locus YAL026C, strain drs2, hits give low values 0.967 | locus YAL030W, strain snc1, hits give low values 1.01 | locus YBL061C, strain skt5, hits give low values 0.988 | locus YBR021W, strain FUR4, hits give low values 0.861 | locus YBR023C, strain chs3, hits give low values 0.98 | locus YBR171W, strain sec66, hits give low values 0.97 | locus YBR229C, strain ROT2, hits give low values 0.934 | locus YBR231C, strain swc5, hits give low values 1.01 | locus YBR279W, strain paf1, hits give low values 1 | locus YCL011C, strain gbp2, hits give low values 0.973 | locus YCL016C, strain dcc1, hits give low values 1.02 | locus YCL029C, strain bik1, hits give low values 0.987 | locus YCL061C, strain MRC1, hits give low values 0.979 | locus YCL069W, strain vba3, hits give low values 0.96 | locus YCR088W, strain abp1, hits give low values 0.984 | locus YDL005C, strain med2, hits give low values 1 | locus YDL040C, strain nat1, hits give low values 0.982 | locus YDL074C, strain BRE1, hits give low values 0.867 | locus YDL101C, strain DUN1, hits give low values 0.964 | locus YDL185W, strain tfp1, hits give low values 0.981 | locus YDL192W, strain arf1, hits give low values 0.937 | locus YDR001C, strain nth1, hits give low values 0.997 | locus YDR069C, strain doa4, hits give low values 0.969 | locus YDR101C, strain arx1, hits give low values 0.995 | locus YDR137W, strain rgp1, hits give low values 0.876 | locus YDR150W, strain NUM1, hits give low values 0.992 | locus YDR159W, strain sac3, hits give low values 0.931 | locus YDR195W, strain ref2 1.07 | locus YDR297W, strain sur2, hits give low values 1.01 | locus YDR318W, strain mcm21, hits give low values 0.942 | locus YDR334W, strain swr1, hits give low values 0.972 | locus YDR335W, strain msn5, hits give low values 0.995 | locus YDR388W, hits give low values 0.939 | locus YDR392W, strain spt3, hits give low values 0.929 | locus YEL003W, strain gim4, hits give low values 0.965 | locus YEL037C, strain rad23, hits give low values 0.985 | locus YEL061C, strain CIN8 (second series), hits give low values 0.988 | locus YEL061C, strain CIN8, hits give low values 0.983 | locus YER015W, strain faa2, hits give low values 0.996 | locus YER016W, strain bim1, hits give low values 1.03 | locus YER110C, hits give low values 0.996 | locus YER111C, strain swi4, hits give low values 0.986 | locus YER155C, strain BEM2 (second series), hits give low values 0.992 | locus YER155C, strain BEM2, hits give low values 1.01 | locus YER167W, strain BCK2, hits give low values 0.947 | locus YFR010W, strain ubp6, hits give low values 0.972 | locus YGL078C, strain dbp3, hits give low values 0.948 | locus YGL086W, strain mad1, hits give low values 0.987 | locus YGL167C, strain pmr1, hits give low values 0.999 | locus YGL173C, strain kem1, hits give low values 0.953 | locus YGL227W, strain vid30, hits give low values 0.989 | locus YGL240W, strain doc1, hits give low values 0.985 | locus YGL248W, strain PDE1, hits give low values 0.959 | locus YGL253W, strain hxk2, hits give low values 0.966 | locus YGR252W, strain gcn5, hits give low values 0.83 | locus YHR013C, strain ard1, hits give low values 1.05 | locus YHR027C, strain rpn1, hits give low values 0.977 | locus YHR030C, strain SLT2, hits give low values 0.999 | locus YHR079C, strain IRE1 (second series), hits give low values 0.987 | locus YHR094C, strain hxt1, hits give low values 0.978 | locus YHR129C, strain ARP1, hits give low values 0.974 | locus YHR142W, strain chs7, hits give low values 0.943 | locus YHR200W, strain rpn10, hits give low values 0.978 | locus YIL073C, strain SPO22, hits give low values 0.872 | locus YIL125W, strain kgd1, hits give low values 0.981 | locus YIR030C, strain dcg1, hits give low values 0.967 | locus YJL092W, strain hpr5, hits give low values 0.986 | locus YJL095W, strain BCK1 (second series), hits give low values 0.949 | locus YJL095W, strain BCK1, hits give low values 0.828 | locus YJL115W, strain asf1, hits give low values 0.991 | locus YJL129C, strain trk1, hits give low values 0.942 | locus YJL134W, strain LCB3, hits give low values 0.951 | locus YJL154C, strain vps35, hits give low values 0.988 | locus YJL164C, strain tpk1, hits give low values 0.949 | locus YJL166W, strain qcr8, hits give low values 0.922 | locus YJL168C, strain set2, hits give low values 0.995 | locus YJL187C, strain SWE1 (second series), hits give low values 0.955 | locus YJR043C, strain POL32, hits give low values 0.962 | locus YJR075W, strain HOC1, hits give low values 0.982 | locus YKL009W, strain mrt4, hits give low values 0.941 | locus YKL068W, hits give low values 0.979 | locus YKL085W, strain MDH1 (second series), hits give low values 0.954 | locus YKL085W, strain MDH1, hits give low values 0.954 | locus YKL160W, strain elf1, hits give low values 1.03 | locus YKL190W, strain CNB1, hits give low values 0.973 | locus YKR001C, strain vps1, hits give low values 0.984 | locus YKR026C, strain gcn3, hits give low values 0.982 | locus YKR091W, strain srl3, hits give low values 0.989 | locus YLL001W, strain dnm1, hits give low values 0.974 | locus YLL026W, hits give low values 0.999 | locus YLL041C, strain sdh2, hits give low values 0.986 | locus YLR027C, strain aat2, hits give low values 0.962 | locus YLR039C, strain RIC1, hits give low values 0.772 | locus YLR058C, strain SHM2, hits give low values 0.96 | locus YLR102C, strain apc9, hits give low values 0.991 | locus YLR221C, strain rsa3, hits give low values 0.91 | locus YLR258W, strain gsy2, hits give low values 0.974 | locus YLR262C, strain YPT6, hits give low values 0.672 | locus YLR268W, strain sec22, hits give low values 0.979 | locus YLR330W, strain CHS5, hits give low values 0.933 | locus YLR342W, strain FKS1 (second series), hits give low values 0.804 | locus YLR342W, strain FKS1, hits give low values 0.962 | locus YLR357W, strain rsc2, hits give low values 1.02 | locus YLR370C, strain arc18, hits give low values 1.02 | locus YLR371W, strain rom2, hits give low values 0.992 | locus YLR384C, strain iki3, hits give low values 1.02 | locus YLR418C, strain cdc73, hits give low values 0.843 | locus YML016C, strain PPZ1, hits give low values 0.969 | locus YML120C, strain ndi1, hits give low values 0.943 | locus YML124C, strain tub3, hits give low values 1 | locus YMR058W, strain fet3, hits give low values 0.95 | locus YMR078C, strain ctf18, hits give low values 1 | locus YMR125W, strain sto1, hits give low values 1 | locus YMR129W, hits give low values 1 | locus YMR223W, strain ubp8, hits give low values 0.916 | locus YMR231W, strain pep5, hits give low values 0.993 | locus YMR307W, strain GAS1, hits give low values 0.797 | locus YNL067W, strain RPL9B, hits give low values 1 | locus YNL071W, strain lat1, hits give low values 0.949 | locus YNL209W, strain ssb2, hits give low values 0.989 | locus YNL233W, strain BNI4, hits give low values 0.941 | locus YNL248C, strain rpa49, hits give low values 0.963 | locus YNL250W, strain rad50, hits give low values 0.963 | locus YNL271C, strain bni1, hits give low values 0.979 | locus YNL298W, strain CLA4, hits give low values 0.913 | locus YNL322C, strain KRE1 (second series), hits give low values 1.02 | locus YNR049C, strain mso1, hits give low values 1.01 | locus YOL012C, strain htz1 1.51 | locus YOR061W, strain CKA2, hits give low values 0.942 | locus YOR069W, strain VPS5, hits give low values 0.977 | locus YOR070C, strain gyp1, hits give low values 1 | locus YOR080W, strain dia2, hits give low values 1.01 | locus YOR083W, strain WHI5, hits give low values 0.975 | locus YOR106W, strain vam3, hits give low values 0.978 | locus YOR136W, strain idh2, hits give low values 0.998 | locus YOR144C, strain elg1, hits give low values 1 | locus YOR265W, strain rbl2, hits give low values 0.983 | locus YOR290C, strain snf2, hits give low values 0.958 | locus YOR316C, strain cot1, hits give low values 0.986 | locus YPL051W, strain arl3, hits give low values 1 | locus YPL078C, strain atp4, hits give low values 0.964 | locus YPL106C, strain sse1, hits give low values 1.03 | locus YPL240C, strain hsp82, hits give low values 0.99 | locus YPL241C, strain CIN2, hits give low values 0.985 | locus YPR119W, strain clb2, hits give low values 0.994 | locus YPR141C, strain kar3, hits give low values 0.991 | locus YPR163C, strain tif3, hits give low values 0.981 | locus YPR167C, strain met16, hits give low values 0.942 | strain wtn01, hits give low values 1.01
